Records with an inconclusive call do not appear. Activity calls are given as the source filed them. Unless noted, calls come from the whole dose curve; as a rule, active = well fitted curve in the direction sought with a large enough effect; inconclusive = small, poorly fitted or top-dose-only effect, or another doubt; inactive = no such curve, though single readings can be large; an effect the other way counts as inactive or inconclusive.

Experiment [1] is described as follows: Validation screen for small molecules that induce DNA re-replication in SW480 colon adenocarcinoma cells (AID 504364). In a few lines:
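SW480 cells seeded at 250 per well were exposed to compound or DMSO for 48 hr at 37 C, 5% CO2, then stained with Hoechst for 40 min. DNA content per nucleus was imaged (405 nm ex, 500-530 nm em).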

In experiment [2] the target is Peptidyl-prolyl cis-trans isomerase NIMA-interacting 1 (Homo sapiens) (UniProt Q13526). The experiment is described as follows: qHTS Validation Assay to Find Inhibitors of Pin1 (AID 504536; active = well fitted inhibition curve with a large enough effect in the polarisation, with a control signal flat, not every such curve was filed as active; the % refers to the polarisation). The method in brief: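 Fluorescence polarization competition: compounds (titration) displace HiFluor-488-labeled Pin1-1b peptide from Pin1 (0.3 uM final) in pH 7.5 HEPES buffer with DTT, 10 min at room temperature; %Activity normalized to no-enzyme wells, curves fitted.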
(In qHTS, concentration-response curves come from the screen itself.)

Experiment [3] has as its target Phosphoglycerate kinase, glycosomal (Trypanosoma brucei brucei) (UniProt P07378). Briefly: qHTS Validation Assay to Find Inhibitors of Phosphoglycerate Kinase (AID 504547). In a few lines: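 PGK activity was coupled to GAPDH (100nM final), which generates the unstable substrate 1,3-bisphosphoglycerate in-well. Reactions ran 60 minutes at room temperature in 100mM TEA pH 7.6, 5mM MgCl2, 0.01% Tween-20, then Kinase-Glo Plus luminescence was read.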

In experiment [4] the target is phosphoglycerate mutase (Leishmania major) (UniProt Q4Q090). Briefly: qHTS Validation Assay to Find Inhibitors of Phosphoglycerate Mutase (AID 504548).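 Note: end-point luminescence from Kinase-GloPlus after the PGAM reaction; series mostly up to about 58 µM.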 In a few lines:
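L. major PGAM (1.25nM final) was added to substrate buffer and pinned compound, incubated 45 minutes at room temperature, then Kinase-GloPlus added; luminescence read after 10 minutes. Buffer: 100 mM TEA pH 7.6, 5 mM MgCl2, 0.01% Tween-20.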

The target of experiment [5] is Ubiquitin carboxyl-terminal hydrolase 1 (Homo sapiens) (UniProt O94782). The experiment is described as follows: Inhibitors of USP1/UAF1: Pilot qHTS (AID 504865).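 Note: rhodamine fluorescence freed from ubiquitin-rhodamine substrate followed over time; top concentration of the series differs between compounds; nearly all actives have a fitted effect of over 35% in size.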 The method in brief: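 Enzyme-free wells gave the negative control, while test wells held 1nM USP1/UAF1 preincubated with compound for 15 min at room temperature. Ub-Rho at 150nM final started the reaction, and fluorescence at 480/540 nm was recorded kinetically.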

A short description of experiment [6]: qHTS for Inhibitors of ATXN expression: Validation (AID 588378). Note: nearly all actives have a fitted effect of over 75% in size. Note: potency is the fitted concentration of half-maximal effect. The method in brief:
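After a 2 h attachment and 24 h compound incubation, HEK293-ATXN2-FFLuc wells are read for fluorescence at 405 nm excitation/525 nm emission as a viability measure, then for Bright-Glo luminescence reflecting ATXN2 expression.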

In experiment [7] the target is DNA dC->dU-editing enzyme APOBEC-3G (Homo sapiens) (UniProt Q9HC16). The experiment is described as follows: qHTS for inhibitors of Vif-A3G interactions: Validation (AID 588379). In a few lines:
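HeLa cells stably expressing Vif and A3G-eYFP, 700 cells/well, incubated overnight at 37 deg C, then exposed to compound overnight at 37 deg C. Inhibition of Vif-mediated degradation read as increased yellow fluorescence (Ex 488/Em 500-530) by laser-scanning cytometry.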

In experiment [8] the target is Estrogen receptor (Homo sapiens) (UniProt P03372). Briefly: qHTS assay for small molecule agonists of estrogen receptor alpha signaling (AID 588514; calls by dose curve; note: nearly all actives have a fitted effect of over 70% in size; note: potency is the fitted concentration of half-maximal effect). In a few lines:
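ER-alpha-UAS-bla GripTite HEK 293 cells in medium with 2% charcoal/dextran-treated FBS were treated with compound titrations at 37 C for 18 hrs; beta-lactamase reporter read by CCF4 fluorescence after 2 hrs at RT.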

Experiment [9] in a line: qHTS for Inhibitors of ATXN expression: Validation of Cytotoxic Assay (AID 588349). The method in brief:
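HEK293 cells were dosed with titrated compounds for 72 hr at 37 degrees C. Viability was read by CellTiter Glo luminescence, with intracellular ATP as the marker of cell survival.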

Experiment [10] deals with Estrogen receptor (Homo sapiens) (UniProt P03372). Briefly: qHTS assay for small molecule antagonists of estrogen receptor alpha signaling (AID 588513; active = well fitted curve in the direction sought with a large enough effect in the signal ratio, with a control signal flat, not every such curve was filed as active; the % refers to the signal ratio). In a few lines:
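Antagonist-mode qHTS in ER-alpha-UAS-bla HEK 293 cells: compound titration, 0.5nM estradiol for 18 h, CCF4 fluorescence, Hill-derived IC50.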

DNA dC->dU-editing enzyme APOBEC-3G (Homo sapiens), sequence (Q9HC16 whole entry, looked up): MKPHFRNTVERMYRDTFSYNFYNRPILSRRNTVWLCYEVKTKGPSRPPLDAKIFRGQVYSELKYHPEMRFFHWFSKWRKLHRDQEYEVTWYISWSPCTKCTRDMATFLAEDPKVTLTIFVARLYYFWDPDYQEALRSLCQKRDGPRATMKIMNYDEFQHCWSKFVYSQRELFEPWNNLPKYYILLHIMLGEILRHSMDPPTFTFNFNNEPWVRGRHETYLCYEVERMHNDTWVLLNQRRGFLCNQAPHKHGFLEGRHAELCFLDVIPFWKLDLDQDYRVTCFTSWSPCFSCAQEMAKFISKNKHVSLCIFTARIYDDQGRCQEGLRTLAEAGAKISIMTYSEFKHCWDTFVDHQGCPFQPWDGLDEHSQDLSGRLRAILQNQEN
Peptidyl-prolyl cis-trans isomerase NIMA-interacting 1 (Homo sapiens), sequence (Q13526 whole entry, looked up): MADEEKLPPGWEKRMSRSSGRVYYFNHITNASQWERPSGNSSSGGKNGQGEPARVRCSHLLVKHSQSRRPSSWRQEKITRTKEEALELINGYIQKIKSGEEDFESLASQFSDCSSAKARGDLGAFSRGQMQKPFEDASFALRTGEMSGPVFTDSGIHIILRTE
Ubiquitin carboxyl-terminal hydrolase 1 (Homo sapiens), sequence (O94782 whole entry, looked up): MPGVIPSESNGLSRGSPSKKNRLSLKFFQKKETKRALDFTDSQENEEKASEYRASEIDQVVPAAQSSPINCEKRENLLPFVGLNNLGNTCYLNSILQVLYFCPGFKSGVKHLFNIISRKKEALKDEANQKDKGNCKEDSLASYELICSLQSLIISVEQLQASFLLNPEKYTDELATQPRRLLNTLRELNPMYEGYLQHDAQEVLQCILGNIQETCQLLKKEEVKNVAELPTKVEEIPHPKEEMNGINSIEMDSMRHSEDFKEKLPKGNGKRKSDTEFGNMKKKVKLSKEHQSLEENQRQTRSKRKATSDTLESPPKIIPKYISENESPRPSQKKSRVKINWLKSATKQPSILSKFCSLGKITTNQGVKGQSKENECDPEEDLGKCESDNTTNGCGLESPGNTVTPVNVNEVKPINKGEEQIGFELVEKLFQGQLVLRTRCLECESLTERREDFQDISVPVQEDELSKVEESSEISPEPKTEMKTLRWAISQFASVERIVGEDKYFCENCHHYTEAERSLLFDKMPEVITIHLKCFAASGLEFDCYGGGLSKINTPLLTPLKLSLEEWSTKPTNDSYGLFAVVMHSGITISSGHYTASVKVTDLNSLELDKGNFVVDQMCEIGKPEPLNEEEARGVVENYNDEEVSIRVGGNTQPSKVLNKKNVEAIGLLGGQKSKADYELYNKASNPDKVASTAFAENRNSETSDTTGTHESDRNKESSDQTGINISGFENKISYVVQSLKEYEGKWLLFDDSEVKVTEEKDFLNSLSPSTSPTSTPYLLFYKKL
phosphoglycerate mutase (Leishmania major), sequence (Q4Q090 1-553): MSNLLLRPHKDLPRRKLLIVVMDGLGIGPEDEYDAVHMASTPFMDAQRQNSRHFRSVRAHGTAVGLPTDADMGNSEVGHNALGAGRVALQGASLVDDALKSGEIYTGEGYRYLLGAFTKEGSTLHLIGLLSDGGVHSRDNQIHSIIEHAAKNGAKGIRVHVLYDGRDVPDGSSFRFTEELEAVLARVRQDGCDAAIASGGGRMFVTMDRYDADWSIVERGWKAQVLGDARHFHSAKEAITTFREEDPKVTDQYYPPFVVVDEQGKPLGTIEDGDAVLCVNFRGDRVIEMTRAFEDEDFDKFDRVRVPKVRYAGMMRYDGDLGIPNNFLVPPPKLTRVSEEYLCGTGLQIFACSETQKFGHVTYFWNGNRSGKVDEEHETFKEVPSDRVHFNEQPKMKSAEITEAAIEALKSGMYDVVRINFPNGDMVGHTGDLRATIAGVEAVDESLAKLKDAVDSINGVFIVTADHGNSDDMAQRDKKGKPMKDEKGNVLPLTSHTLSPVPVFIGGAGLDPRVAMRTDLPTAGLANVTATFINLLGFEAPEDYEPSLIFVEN
Phosphoglycerate kinase, glycosomal (Trypanosoma brucei brucei), sequence (P07378 whole entry, looked up): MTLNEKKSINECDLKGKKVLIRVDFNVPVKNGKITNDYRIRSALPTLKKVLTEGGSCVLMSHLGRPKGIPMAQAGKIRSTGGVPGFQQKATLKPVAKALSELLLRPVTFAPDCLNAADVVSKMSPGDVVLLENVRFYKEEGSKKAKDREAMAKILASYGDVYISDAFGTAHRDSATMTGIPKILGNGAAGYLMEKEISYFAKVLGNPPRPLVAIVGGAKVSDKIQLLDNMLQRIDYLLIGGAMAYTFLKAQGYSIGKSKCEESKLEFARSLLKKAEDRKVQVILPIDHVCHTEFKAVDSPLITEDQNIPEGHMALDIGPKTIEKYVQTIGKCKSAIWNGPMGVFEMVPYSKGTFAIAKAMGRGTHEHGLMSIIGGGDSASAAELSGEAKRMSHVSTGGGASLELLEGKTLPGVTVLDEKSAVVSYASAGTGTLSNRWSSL
Estrogen receptor (Homo sapiens), sequence (P03372 whole entry, looked up): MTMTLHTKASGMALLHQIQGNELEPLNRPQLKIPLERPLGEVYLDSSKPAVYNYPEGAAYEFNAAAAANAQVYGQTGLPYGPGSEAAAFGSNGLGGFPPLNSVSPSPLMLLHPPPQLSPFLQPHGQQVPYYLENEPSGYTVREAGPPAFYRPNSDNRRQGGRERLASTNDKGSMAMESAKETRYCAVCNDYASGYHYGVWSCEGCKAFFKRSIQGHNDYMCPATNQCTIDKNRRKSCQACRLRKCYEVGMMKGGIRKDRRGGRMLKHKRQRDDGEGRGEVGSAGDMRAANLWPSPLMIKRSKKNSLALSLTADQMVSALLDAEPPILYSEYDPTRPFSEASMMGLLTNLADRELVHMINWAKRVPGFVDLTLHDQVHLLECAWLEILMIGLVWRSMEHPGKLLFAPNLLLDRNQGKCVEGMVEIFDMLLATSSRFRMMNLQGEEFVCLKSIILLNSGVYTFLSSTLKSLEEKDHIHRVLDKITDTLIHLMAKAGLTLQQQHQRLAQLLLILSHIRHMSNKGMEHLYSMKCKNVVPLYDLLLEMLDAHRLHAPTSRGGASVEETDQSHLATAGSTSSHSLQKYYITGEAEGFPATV

`COc1cc(C(=O)OCCCN2CCCN(CCCOC(=O)c3cc(OC)c(OC)c(OC)c3)CC2)cc(OC)c1OC`: the result in [1], in experiment [2], in [3], in experiment [4] and in experiment [7] was inactive. In addition, the Potency result in [5] and in [6] was “inactive” in each case.

As to `C[C@]12CCC(=O)C=C1CC[C@@H]1[C@@H]2C(=O)C[C@@]2(C)[C@H]1CC[C@]2(O)C(=O)CO`, the outcome in [1], in experiment [2], in [3] and in experiment [4] was inactive. Further, the Potency entry in experiment [5], in [6] and in experiment [8] was “inactive” throughout.

As for `C(=C\c1ccccc1)/CN1CCN(C(c2ccccc2)c2ccccc2)CC1`, the result in experiment [1], in [2], in [3] and in [4] was inactive. Moreover, the Potency entry in [9] and in experiment [6] was “inactive” throughout.

As to `CC1=C(C)C(=O)C(CCCCC#CCCCC#CCO)=C(C)C1=O`, the compound was called inactive in experiment [1], in experiment [2], in experiment [3] and in experiment [4]. Besides, the Potency in experiment [6] was 20 µM (active).

As for `O=C1NCN(c2ccccc2)C12CCN(CCCC(c1ccc(F)cc1)c1ccc(F)cc1)CC2`, the outcome in experiment [1], in experiment [2], in experiment [3] and in [4] was inactive. The Potency entry in experiment [9] and in experiment [6] was “inactive” throughout.

Turning to `COCCOC(=O)C1=C(C)NC(C)=C(C(=O)OC(C)C)C1c1cccc([N+](=O)[O-])c1` (stereo not given), the compound was called inactive in [1], in experiment [2], in [3] and in experiment [4]. Besides, the Potency entry in [5] and in experiment [6] was “inactive” each time.

Take `CC1=NS(=O)(=O)c2cc(Cl)ccc2N1`: the compound was called inactive in experiment [1], in experiment [2], in experiment [3], in [4] and in experiment [7]. Besides, the Potency entry in [5] and in experiment [6] was “inactive” throughout.

Take `Brc1c(NC2=NCCN2)ccc2nccnc12`: the outcome in experiment [1], in [2], in experiment [3], in [4] and in experiment [7] was inactive. In addition, the Potency result in [5] and in [6] was “inactive” each time.

Consider `CC(C)COCC(CN(Cc1ccccc1)c1ccccc1)N1CCCC1` (stereo not given), for which the compound was classed as inactive in experiment [1], in experiment [2], in [3] and in experiment [4]. Also, the Potency entry in experiment [5] and in [6] was “inactive” in each case.

Take `CCOC(=O)c1cnc2c(cnn2CC)c1NN=C(C)C`: the compound was classed as inactive in experiment [1], in experiment [2], in experiment [3], in [4] and in [7]. The Potency result in experiment [5] and in [6] was “inactive” each time.

For the compound `CCN(CC)CCOCCOC(=O)C1(c2ccccc2)CCCC1`, the compound was classed as inactive in experiment [1], in experiment [2], in experiment [3], in experiment [4] and in experiment [7]. Further, the Potency entry in experiment [5] was “inactive”.

Turning to `CCN1CCC[C@H]1CNC(=O)c1c(O)c(Cl)cc(Cl)c1OC`, the compound was classed as inactive in [1], in [2], in [3], in experiment [4] and in [7]. Further, the Potency result in experiment [5] and in [6] was “inactive” each time.

Regarding `COc1ccc(CN(CCN(C)C)c2ccccn2)cc1`, the outcome in experiment [1], in [2], in [3], in experiment [4] and in experiment [7] was inactive. The Potency entry in [5] is “inactive”.

`CC(N=C(NC#N)Nc1ccncc1)C(C)(C)C` (stereo not given): the outcome in [1] and in [2] was inactive. For the same compound, the Potency entry in [5], in experiment [9] and in experiment [6] was “inactive” throughout.

Take `CCCN(CCC)CCc1cccc2c1CC(=O)N2`: the compound was called inactive in [1], in experiment [2], in experiment [3] and in [4]. Moreover, the Potency entry in [5] and in experiment [6] was “inactive” each time.

`CCCCCN(CCCCC)C(=O)C(CCC(=O)O)NC(=O)c1ccc(Cl)c(Cl)c1` (stereo not given): the outcome in experiment [1], in [2], in experiment [3] and in [4] was inactive. The Potency result in experiment [5] and in [6] was “inactive” each time.

With `Cc1ccc(S(=O)(=O)NC(=O)NN2CCCCCC2)cc1`, the call in experiment [1], in experiment [2], in experiment [3], in [4] and in [10] was inactive. Moreover, the Potency result in [6] and in experiment [8] was “inactive” in each case.

As to `CCCCNc1ccc(C(=O)OCCN(C)C)cc1`, the compound was classed as inactive in [1], in experiment [2], in [3] and in experiment [4]. The Potency entry in experiment [5] and in experiment [6] was “inactive” throughout.

Consider `CCCC(C(=O)OCCN(CC)CC)(c1ccccc1)c1ccccc1`, for which the compound was called inactive in [1], in [2], in [3] and in [4]. Besides, the Potency entry in experiment [5] and in [6] was “inactive” in each case.

On to `NCCCNCCSP(=O)(O)O`, for which the result in [1], in experiment [2], in experiment [3] and in [4] was inactive. The Potency entry in [5] and in experiment [6] was “inactive” in each case.

For `FC(F)(F)c1ccccc1-n1ccnc1`, the compound was classed as inactive in [1], in experiment [2], in experiment [3], in experiment [4] and in experiment [7]. In addition, the Potency result in [5] and in experiment [6] was “inactive” each time.

For `CC(C)(Oc1ccc(CCNC(=O)c2ccc(Cl)cc2)cc1)C(=O)O`, the compound was called inactive in [2], in experiment [3], in experiment [4] and in experiment [10]. The Potency result in experiment [5], in [9], in experiment [6] and in experiment [8] was “inactive” in each case.

As to `CN(C)[C@@H]1C(=O)C(C(N)=O)=C(O)[C@@]2(O)C(=O)C3=C(O)c4c(O)ccc(Cl)c4[C@@H](O)[C@H]3C[C@@H]12`, the compound was called inactive in experiment [3] and in [4]. For the same compound, the Potency entry in [5], in experiment [9] and in experiment [6] was “inactive” throughout.

In the case of `Nc1nc(N)c2nc(-c3ccccc3)c(N)nc2n1`, the compound was called inactive in experiment [1], in [3], in [4] and in experiment [10]. In addition, the Potency result in [5] and in [6] was “inactive” each time. Moreover, in experiment [8], the Potency was 35.5 µM (active).

`COc1ccc2c(c1OC)C(=O)O[C@@H]2[C@H]1c2c(cc3c(c2OC)OCO3)CCN1C`: the outcome in experiment [2], in [3], in experiment [4] and in experiment [7] was inactive. In addition, the Potency result in experiment [5] and in experiment [6] was “inactive” throughout.

Regarding `COC(=O)[C@H]1[C@H]2C[C@@H]3c4[nH]c5cc(OC)ccc5c4CCN3C[C@H]2C[C@@H](OC(=O)c2cc(OC)c(OC)c(OC)c2)[C@@H]1OC`, the result in experiment [3] and in [4] was inactive. Besides, the Potency entry in experiment [9] and in [6] was “inactive” each time.

Consider `Nc1ncn([C@@H]2O[C@H](CO)[C@@H](O)[C@H]2O)c(=O)n1`, for which the result in experiment [2], in experiment [3], in experiment [4] and in experiment [10] was inactive. For the same compound, the Potency entry in experiment [5] and in experiment [8] was “inactive” in each case.

On to `C[C@]12CC[C@@H]3c4ccc(O)cc4C[C@@H](CCCCCCCCCS(=O)CCCC(F)(F)C(F)(F)F)[C@H]3[C@@H]1CC[C@@H]2O` (stereo not given in full), for which the outcome in experiment [2], in experiment [3] and in [4] was inactive. Moreover, the Potency result in experiment [9] and in [6] was “inactive” throughout.

On to `COc1cc2c(cc1OC)-c1cc(=Nc3c(C)cc(C)cc3C)n(C)c(=O)n1CC2`, for which the compound was classed as inactive in [1], in experiment [3] and in [4]. The Potency result in experiment [9] and in experiment [6] was “inactive” each time.

In the case of `c1cnc(N2CCN(Cc3ccc4c(c3)OCO4)CC2)nc1`, the outcome in experiment [1], in [3], in [4] and in [7] was inactive. Also, the Potency entry in experiment [5], in experiment [9] and in [6] was “inactive” in each case.

Regarding `CCCCOCCOCCOCc1cc2c(cc1CCC)OCO2`, in experiment [5], the Potency result was “inactive”.

Turning to `COC(=O)[C@@H](N)Cc1ccc(O)c(O)c1`, the compound was called inactive in experiment [1], in [3] and in experiment [4]. Further, the Potency entry in experiment [5] and in [6] was “inactive” throughout.

With `CCCCCCCC/C=C\CCCCCCCC(=O)NCc1ccc(O)c(OC)c1`, the call in experiment [2], in [3], in experiment [4] and in experiment [7] was inactive. Further, the Potency entry in experiment [9] and in experiment [6] was “inactive” each time.

`Fc1ccc(C(c2ccc(F)cc2)N2CCN(C/C=C/c3ccccc3)CC2)cc1`: the call in experiment [2], in experiment [3] and in experiment [4] was inactive.

The values are drawn from PubChem BioAssay (NCATS).
